Among all 52,000 compounds or so, about 4,300 (8.3%) were called active. The sample holds actives, similar compounds and a random draw of the others, so the mix is not that of the screen. Unmarked numbers belong to inactive results. Cut-off read from the data, not from the text of the source: active = survival mostly below about 52% (no sharp cut-off); inactive = mostly above about 56%.
Tested on: DeltatarO mutant
Assay: growth inhibition of S. aureus wild type versus tarO mutant, primary screen, teichoic acid synthesis inhibitors, RN4220, OD600 (AID 463173)
Details: OD600, 18 h, active compounds read low, screened at 18.75 µg/mL (by protocol)

Row | SMILES | survival
1 | CCc1ccc(NC(=O)c2cnn3c(C(F)F)cc(C)nc23)cc1 | 96%
2 | O=S(=O)(Nc1nc2n(n1)C(c1ccc(F)cc1)C=C(c1ccccc1)N2)c1ccccc1 (stereo unspecified) | 73%
3 | COc1ccc(Cn2c(CNS(=O)(=O)c3ccc4c(c3)CCCC4)nc3cccnc32)cc1 | 128%
4 | Cc1c(C(=O)N2CCOCC2)sc(NC(=O)c2ccc3c(c2)OCO3)c1C#N | 90%
5 | CCCCOc1ccc(C(C)NC(=O)c2cccc(Nc3nc4ccccc4n4nnnc34)c2)cc1 (stereo unspecified) | 67%
6 | Cc1cccc(NC(=O)Cn2cc(C(=O)C3CCCCC3)c3ccccc32)c1C | 63%
7 | Cc1ccc(-c2ccc(=O)n(CC(=O)Nc3cccc(C#N)c3)n2)cc1 | 112%
8 | CN(C(=O)c1cc(-c2ccccc2O)on1)c1ccccc1 | 40% (active)
9 | CCOC(=O)c1ccc(NC(=O)CCc2c(C)nc3c(c(C)nn3C(C)(C)C)c2C)cc1 | 55% (active)
10 | COC(=O)c1cc(S(=O)(=O)NCC2CCN(Cc3ccc(F)cc3)CC2)cn1C | 109%
11 | Cc1ccccc1-c1noc(-c2ccccc2OCC(=O)Nc2cccc([N+](=O)[O-])c2)n1 | 51%
12 | Cc1ccc(Cl)cc1NC(=O)CSCc1cnn(-c2ccccc2)c1-n1cccc1 | 70%
13 | COc1cc(NC(=O)c2cc(Cl)ccc2Cl)ccc1NC(=O)c1cc2ccccc2o1 | 55%
14 | CCOc1ccc2ncc3c(-c4cccc(OC)c4)nn(-c4ccccc4)c3c2c1 | 100%
15 | O=C(NCCc1ccc(Cl)cc1)c1cnc2sc(N3CCOCC3)nn2c1=O | 77%
16 | COc1ccc(-c2onc(C)c2C)cc1S(=O)(=O)NCc1ccc(C)o1 | 89%
17 | Cc1nn(C(C)C(=O)NCc2ccco2)c(=O)c2nn(-c3ccccc3)c(C)c12 (stereo unspecified) | 37% (active)
18 | Cc1ccc(-n2ncc3c(N4CCN(Cc5ccccc5)CC4)ncnc32)cc1Cl | 87%
19 | CCCC(=O)Nc1cc(C)c(O)c(-c2nc3ncccc3o2)c1 | 91%
20 | COc1cccc(-c2cc(C(F)(F)F)nc(NCCc3ccc(OC)c(OC)c3)n2)c1 | 4% (active)
21 | COc1cc(OC)cc(-n2c(=O)c3ccccc3n(CC(=O)NCCc3ccc(OC)c(OC)c3)c2=O)c1 | 83%
22 | O=[N+]([O-])c1cc(-c2nc(-c3ccccn3)no2)ccc1NCc1ccccc1 | 39% (active)
23 | c1ccc(-c2nnc(SCc3cccnc3)o2)cc1 | 54% (active)

Row | SMILES | survival
24 | COc1ccc(NC(=O)CSC2=Nc3ccccc3C3=NC(CCC(=O)NCc4cccs4)C(=O)N23)cc1 (stereo unspecified) | 93%
25 | Cc1ccc(-n2cnc3cc(C(=O)NCc4ccccc4Cl)ccc32)c(C)c1 | 37% (active)
26 | CCCN1CC=C2C(C#N)=C(N)C(C#N)(C#N)C(c3ccc(OCC(N)=O)cc3)C2C1 (stereo unspecified) | 81%
27 | Cn1c(-c2cccc(Br)c2)cnc1NCc1cccc(F)c1 | 28% (active)
28 | CCOc1ccccc1NS(=O)(=O)c1c(C)nc2sccn2c1=O | 63%
29 | Cc1cccc(Cc2c(C)nc3nc(SCc4ccccc4C)nn3c2C)c1 | 95%
30 | CCOC(=O)c1cc(-c2ccccc2)n(-c2cccc(C(=O)Nc3cccc(SC)c3)c2)c1C | 32% (active)
31 | CC(C)(C)OC(=O)N1CCC(c2c(C(=O)Nc3ccc4c(c3)OCCO4)cnn2-c2ccc(Cl)cc2)CC1 | 87%
32 | Cc1ccc(NC(=O)C(C)Sc2nnc(C3CCCCC3)n2C)cc1 (stereo unspecified) | 109%
33 | Cc1cc(F)ccc1NC(=O)CCS(=O)(=O)c1cccc2nsnc12 | 59%
34 | COc1ccccc1-c1ncnn1-c1sc2c(c1C#N)CCCCC2 | -2% (active)
35 | CCN(CC)C(=O)Cn1c(C)c(C#N)c2ccccc21 | 96%
36 | CCC1CCCCN1Cc1cn2c(-c3ccc(Br)cc3)nnc2s1 (stereo unspecified) | 80%
37 | COCCn1c(C)cc(O)c(C(c2cccc(F)c2)N2CCN(c3ccccc3)CC2)c1=O (stereo unspecified) | 93%
38 | COc1ccc(CCNC(=O)CSc2nc(-c3ccc(F)cc3)cc(C(F)(F)F)n2)cc1OC | 77%
39 | Cc1cc2oc(C(=O)Nc3sc4c(c3C(=O)NCc3ccco3)CCC4)cc(=O)c2cc1C | 38% (active)
40 | CCOC(=O)c1ccc(NC(=O)CC2C(=O)N(c3cccc(C)c3)C(=O)N2CCOC)cc1 (stereo unspecified) | 74%
41 | COc1cc(NC(=O)CSc2nc3nc(C)c(Cc4ccccc4Cl)c(C)n3n2)cc(OC)c1 | 73%
42 | O=C(CN1C(=O)c2cccc3cccc1c23)Nc1ccccc1Br | 63%
43 | Cc1ccccc1CN1CCc2nc(N3CCN(c4ncccn4)CC3)ncc2C1 | 88%
44 | Cc1cccc(C(=O)NCCc2nc3ccccc3n2Cc2ccc(Cl)cc2)c1 | 79%
45 | CCN(CC)c1ccc(-c2nc(-c3ccccn3)no2)cc1[N+](=O)[O-] | 41% (active)
46 | Cc1ccc(-c2noc(-c3cccnc3NCc3ccco3)n2)cc1 | 65%

Row | SMILES | survival
47 | O=C(NCCc1csc(-c2cccc(F)c2)n1)c1ccco1 | 94%
48 | CCOc1ccc(C(=O)Nc2ccc(-c3nc4cc(CC)ccc4o3)cc2)cc1 | 61%
49 | CCCSc1ncc(Cl)c(C(=O)Nc2nc3ccc(OCC)cc3s2)n1 | 63%
50 | c1ccc(-c2nc(-c3cccnc3)no2)cc1 | 98%
51 | Cn1c(=O)c2c(nc(CN3CCN(c4ccccc4F)CC3)n2Cc2ccccc2F)n(C)c1=O | 92%
52 | CCC(Cn1nnc2ccccc2c1=O)NC(=O)Nc1ccc(C)c(C)c1 (stereo unspecified) | 45%
53 | COc1ccc(COC(=O)C2=C(C)NC3(O)c4ccccc4C(=O)C23O)cc1 (stereo unspecified) | 90%
54 | O=C(CSCc1nc2cccnc2n1C1CCCCC1)NCc1cccc(Br)c1 | 105%
55 | Cc1cccc(CNC(=O)CCn2c(=O)c3cccn3c3ccc(F)cc32)c1 | 92%
56 | CC(C(=O)c1ccccc1)n1cnc2ccccc2c1=O (stereo unspecified) | 104%
57 | CCOC(=O)C1CCCN(c2ncnc3c2nnn3C)C1 (stereo unspecified) | 117%
58 | O=C(CC1C(=O)N(c2ccc(F)cc2)C(=O)N1Cc1ccc2c(c1)OCO2)Nc1ccc(Cl)cc1 (stereo unspecified) | 43% (active)
59 | Cc1ccccc1NC(=S)N1CCC(NC(=O)C(C)(C)C)CC1 | 92%
60 | O=C(Cn1nc2c(cc1=O)CCCC2)NCc1ccccc1Cl | 144%
61 | COc1ccc(-c2cn3nc(SCC(=O)Nc4ccc(C)c(Cl)c4)ccc3n2)cc1 | 94%
62 | CCCOC(=O)CSc1ncnc2sc3c(c12)CCC(C)C3 (stereo unspecified) | 7% (active)
63 | COc1ccc2c(c1)c1c(c(=O)n(-c3ccccc3C)c(=O)n1Cc1cccc(C(F)(F)F)c1)n2C | 94%
64 | O=C(CN1C(=O)COc2ccc(S(=O)(=O)N3CCCC3)cc21)N1CCN(c2ccc(F)cc2)CC1 | 80%
65 | CN(C1CCCCC1)S(=O)(=O)c1ccc(F)c(C(=O)Nc2ccc(C(F)(F)F)cc2)c1 | 83%
66 | Cc1c(C#N)c2ccccc2n1CC(=O)NC1CCCCCC1 | 72%
67 | Cc1ccc(-c2nnc3c4ccccc4c(-c4ccccc4)nn23)cc1 | 134%
68 | COc1ccccc1C(=O)NCCn1cc(SCC(=O)Nc2ccccc2F)c2ccccc21 | 55%
69 | CCCSc1ncc(Cl)c(C(=O)NCc2ccc(C)cc2)n1 | 57%

Row | SMILES | survival
70 | O=C(Nc1nc2n(n1)C(c1ccc(F)cc1)C=C(c1ccccc1)N2)c1ccco1 (stereo unspecified) | 41% (active)
71 | CCc1ccccc1NC(=O)Cn1nnc2sc3c(c2c1=O)CCC(C(C)(C)C)C3 (stereo unspecified) | 47% (active)
72 | COc1ccc(C2=CC(c3ccccc3Cl)n3nc(-c4ccc(C)cc4)nc3N2)cc1 (stereo unspecified) | 91%
73 | COc1cccc(CN(C(=O)c2ccc(C(C)(C)C)cc2)C2CCS(=O)(=O)C2)c1 (stereo unspecified) | 70%
74 | Cc1ccccc1Cn1c(=O)n(CCCCC(=O)NCCc2ccccc2)c(=O)c2ccccc21 | 83%
75 | Cc1cc(C)c2c(CC(=O)Nc3cc(C(F)(F)F)ccc3Cl)coc2c1 | 66%
76 | Cc1ccc(S(=O)(=O)N(CCO)Cc2ccccc2)cc1 | 87%
77 | O=C(Nc1ccccc1C(F)(F)F)N1CCC2(CC1)Oc1ccccc1C(=O)N2Cc1ccccc1F | 67%
78 | O=C(Cn1c2ncccc2c(=O)n1-c1ccccc1)Nc1cccc(C(F)(F)F)c1 | 67%
79 | Cc1ccc(NC(=O)COc2ccc(-c3nn(C)c(=O)c4ccccc34)cc2)c(C)c1 | 73%
80 | CCC(=O)C1=C(c2cccc([N+](=O)[O-])c2)N(C(=O)CC)n2c(nnc2-c2ccccc2)S1 | 8% (active)
81 | CC1=C(C(=O)OC2CCCCCC2)C(c2c(F)cccc2Cl)CC(=O)N1 (stereo unspecified) | 57%
82 | CC(C)CCOc1ccc(C(=O)NCC2OCCc3ccccc32)cc1 (stereo unspecified) | 39% (active)
83 | CCOc1ccc(-c2nnc(SCC(=O)NCCc3ccc(OC)c(OC)c3)nc2-c2ccc(OCC)cc2)cc1 | 98%
84 | CCCOc1cccc(NC(=O)c2c(-c3ccccc3Cl)noc2C)c1 | 37% (active)
85 | COc1ccccc1N1CCN(C(=O)c2ccco2)CC1 | 104%
86 | C=CCNC(=O)c1cc2sccc2n1Cc1ccccc1 | 85%
87 | O=S(=O)(Nc1ccc(F)cc1F)c1ccc(-n2cccn2)cc1 | 70%
88 | CC(C)(C)C1CCc2c(sc(NC(=O)Cn3nnc(-c4ccccc4F)n3)c2C#N)C1 (stereo unspecified) | 66%
89 | Cc1cc(F)ccc1NC(=O)CN1C(=O)CCc2cc(S(=O)(=O)N3CCOCC3)ccc21 | 76%
90 | Cc1ccccc1Cn1cnc2nc3c(cc2c1=O)CC(C)CC3 (stereo unspecified) | 8% (active)
91 | CCOC(=O)CN1C(C(=O)c2ccccc2)=C(OC(=O)C(C)(C)C)c2ccccc2S1(=O)=O | 58%

— PubChem BioAssay AID463173 (ICCB-Longwood Screening Facility, Harvard Medical School, 2010)
